{
  "source": "PubChem BioAssay AID489017",
  "about": "(The Scripps Research Institute Molecular Screening Center, 2010)",
  "test_system": "Imidazoline I2 Central",
  "assay": "receptor, enzyme and CYP inhibition profiling – biochemical, Ricerca HitProfilingScreen, CYP450, selectivity assay for S1P4 antagonist project, profiling panel (AID 489017)",
  "details": "Ricerca receptor/enzyme binding panel plus CYP450, at 10 µM, stronger effect = higher value",
  "note": "A number with no mark means an inactive call. No rule for the calls is given here.",
  "data": [
    {"smiles": "CCc1cccc(CC)c1NC(=O)c1ccc(-c2cc(Cl)ccc2Cl)o1", "values": [
      {"measurement": "inhibition", "value": 8, "unit": "%"}
    ]}
  ]
}
